Results filed as inconclusive are left out. Active and inactive are the calls of the source. Unless noted, calls follow the shape of the dose curve; as a rule, active = well fitted curve in the direction sought with a large enough effect in the repeat runs; inconclusive = weak or mixed curves; inactive = no such curve, though single readings can be large; an effect the other way counts as inactive or inconclusive.
What was measured:
[1] = qHTS RealTime-Glo MT Cell Viability Assay in HEK293 cells - 24 hour (AID 1224886); settings: RealTime-Glo luminescence; series mostly up to 76.8 µM; also: top concentration of the series differs between compounds; nearly all actives have a fitted effect of over 50% in size
Method in brief: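 HEK293 cells were seeded at 600 cells/well together with NanoLuc luciferase and cell-permeant prosubstrate, preincubated 5 h at 37 C/5% CO2, then given compound in DMSO by pintool. Luminescence from viable-cell prosubstrate reduction was read repeatedly over 40 h.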

[2] = qHTS RealTime-Glo MT Cell Viability Assay in HEK293 cells - 8 hour (AID 1224887); settings: RealTime-Glo luminescence; series mostly up to 76.8 µM; also: top concentration of the series differs between compounds; nearly all actives have a fitted effect of over 50% in size
Method in brief: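 600 cells/well were plated with the nonlytic NanoLuc/prosubstrate reagent, pre-incubated 5 h, then given 23 nL of compound in DMSO. Incubation at 37 C for 40 h, with luminescence from viable-cell-reduced substrate read repeatedly from 0 h.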

[3] = A CellTox Green Cytotoxicity Assay to monitor cytotoxicity in HEK293 cells - 16 hour (AID 1224888); settings: CellTox Green fluorescence; series mostly up to 76.8 µM; also: nearly all actives have a fitted effect of over 35% in size
Method in brief: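 HEK293 cells, 600/well, were preincubated 5 hours and then exposed to compounds at 37 C for up to 40 hours. A cell-impermeant cyanine dye staining dead-cell DNA was read by fluorescence at 0, 8, 16, 24, 32 and 40 h time points.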

[4] = qHTS RealTime-Glo MT Cell Viability Assay in HepG2 cells - 0 hour (AID 1224889); settings: RealTime-Glo luminescence; series mostly up to 76.8 µM; also: nearly all actives have a fitted effect of over 50% in size
Method in brief: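 HepG2 cells were seeded at 600 cells/well together with NanoLuc luciferase and a cell-permeant prosubstrate, preincubated 5 h at 37 C/5% CO2, then pin-dosed with compounds in DMSO. Nonlytic luminescence from viable cells was read at each time point.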

[5] = A CellTox Green Cytotoxicity Assay to monitor cytotoxicity in HepG2 cells - 8 hour (AID 1224890); settings: CellTox Green fluorescence; series mostly up to 76.8 µM; also: nearly all actives have a fitted effect of over 45% in size; also: potency is read from the fitted curve at half-maximal effect
Method in brief: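 HepG2 cells, 600/well, preincubated 5 h with CellTox Green dye, then exposed to Tox21 compounds in DMSO at 37 C for up to 40 h. Dead-cell DNA fluorescence read at the indicated time point.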

[6] = qHTS assay to identify small molecule antagonists of the estrogen receptor alpha (ER-alpha) signaling pathway using the BG1 cell line in the presence of 0.1 nM 17-beta-estradiol - cell viability counter screen (AID 1259241); settings: VM7Luc4E2 (BG1) viability, CellTiter-Fluor protease, 22 h, 0.1 nM estradiol agonist added; series mostly up to 92.4 µM; also: nearly all actives have a fitted effect of over 40% in size
Method in brief: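 In this screen, hormone-deprived VM7Luc4E2 cells were seeded at 4,000 per well, dosed with compound and 0.1 nM estradiol final, and incubated 22 hr at 37C and 5% CO2; fluorogenic live-cell protease signal reported viability.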

[7] = qHTS assay to identify small molecule antagonists of the androgen receptor (AR) signaling pathway using the MDA cell line in the presence of 0.5 nM R1881 - cell viability counter screen (AID 1259242); settings: MDA-kb2 viability, CellTiter-Fluor protease fluorescence, 16 h; series mostly up to 92.4 µM; also: nearly all actives have a fitted effect of over 45% in size
Method in brief: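 MDA-kb2 cells (MMTV-luciferase, AR/GR responsive) were treated with compounds plus 0.5 nM R1881 (final) for 16 hr at 37C, 0% CO2. Viability was then read in the same wells as live-cell protease fluorescence (CellTiter-Fluor, 30 min).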

[8] = target: Estrogen receptor (Homo sapiens) (UniProt P03372); assay: qHTS assay to identify small molecule antagonists of the estrogen receptor alpha (ER-alpha) signaling pathway using the BG1 cell line in the presence of 0.1 nM 17-beta-estradiol (AID 1259244); settings: VM7Luc4E2 (BG1) ERE-luciferase, antagonist mode, 0.1 nM E2, 22 h; series mostly up to 92.4 µM; also: nearly all actives have a fitted effect of over 50% in size
Method in brief: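 VM7Luc4E2 cells (endogenous full-length ER-alpha, 4×ERE-luciferase), kept 5 days in phenol red-free, charcoal-stripped FBS medium; 4,000 cells/well. Compounds added with 0.1 nM (final) 17beta-estradiol, 22 hr at 37C; luminescence read with ONE-Glo after 30 min.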

[9] = qHTS assay to identify small molecule phospholipidosis (PLD) inducers (AID 1259344; active = well fitted curve in the direction sought with a large enough effect; an effect the other way counts as inactive or inconclusive); settings: HepG2 phospholipidosis, LipidTOX Red imaging, 24 h; series mostly up to 38.3 µM
Method in brief: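 HepG2 cells, 900/well, treated with compound plus LipidTOX Red for 24 h at 37 C; amiodarone positive and DMSO negative controls. Fixed with paraformaldehyde/Hoechst, then high-content imaging scored LipidTOX pit count and integrated intensity per well and per cell.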

[10] = target: Androgen receptor (Homo sapiens) (UniProt P10275); assay: qHTS assay to identify small molecule antagonists of the androgen receptor (AR) signaling pathway using the MDA cell line in the presence of 0.5 nM R1881 (AID 1259243); settings: MDA-kb2 MMTV-luciferase, R1881 0.5 nM, 16 h; series mostly up to 42.5 µM; also: nearly all actives have a fitted effect of over 50% in size
Method in brief: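 MDA-kb2 cells (MMTV-luciferase, responsive to AR and GR) at 3,000/well, rested 5 h at 37C, 0% CO2, then given compounds plus 0.5 nM R1881 (final) for 16 hr. Luciferase read with ONE-Glo after 30 min at room temperature.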
% is scaled to controls: 0 for no effect and ±100 for the full control effect.

Sequence of Estrogen receptor (Homo sapiens) (P03372 whole entry, looked up): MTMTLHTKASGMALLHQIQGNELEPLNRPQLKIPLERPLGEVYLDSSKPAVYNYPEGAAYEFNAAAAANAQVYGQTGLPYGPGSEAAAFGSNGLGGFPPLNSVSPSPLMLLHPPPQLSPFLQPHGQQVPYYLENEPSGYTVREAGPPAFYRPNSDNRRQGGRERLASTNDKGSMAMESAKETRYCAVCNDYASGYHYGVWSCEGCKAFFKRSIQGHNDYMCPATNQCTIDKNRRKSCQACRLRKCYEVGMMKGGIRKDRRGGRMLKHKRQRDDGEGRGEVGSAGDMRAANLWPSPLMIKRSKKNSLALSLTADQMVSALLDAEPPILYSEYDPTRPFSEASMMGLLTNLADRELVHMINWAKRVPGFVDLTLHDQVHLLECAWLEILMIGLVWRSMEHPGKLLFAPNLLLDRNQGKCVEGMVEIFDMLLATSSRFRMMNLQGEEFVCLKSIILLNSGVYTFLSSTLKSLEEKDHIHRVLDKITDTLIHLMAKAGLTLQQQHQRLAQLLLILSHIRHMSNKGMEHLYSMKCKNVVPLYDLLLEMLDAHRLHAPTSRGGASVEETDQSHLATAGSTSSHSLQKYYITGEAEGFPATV
Sequence of Androgen receptor (Homo sapiens) (P10275 whole entry, looked up): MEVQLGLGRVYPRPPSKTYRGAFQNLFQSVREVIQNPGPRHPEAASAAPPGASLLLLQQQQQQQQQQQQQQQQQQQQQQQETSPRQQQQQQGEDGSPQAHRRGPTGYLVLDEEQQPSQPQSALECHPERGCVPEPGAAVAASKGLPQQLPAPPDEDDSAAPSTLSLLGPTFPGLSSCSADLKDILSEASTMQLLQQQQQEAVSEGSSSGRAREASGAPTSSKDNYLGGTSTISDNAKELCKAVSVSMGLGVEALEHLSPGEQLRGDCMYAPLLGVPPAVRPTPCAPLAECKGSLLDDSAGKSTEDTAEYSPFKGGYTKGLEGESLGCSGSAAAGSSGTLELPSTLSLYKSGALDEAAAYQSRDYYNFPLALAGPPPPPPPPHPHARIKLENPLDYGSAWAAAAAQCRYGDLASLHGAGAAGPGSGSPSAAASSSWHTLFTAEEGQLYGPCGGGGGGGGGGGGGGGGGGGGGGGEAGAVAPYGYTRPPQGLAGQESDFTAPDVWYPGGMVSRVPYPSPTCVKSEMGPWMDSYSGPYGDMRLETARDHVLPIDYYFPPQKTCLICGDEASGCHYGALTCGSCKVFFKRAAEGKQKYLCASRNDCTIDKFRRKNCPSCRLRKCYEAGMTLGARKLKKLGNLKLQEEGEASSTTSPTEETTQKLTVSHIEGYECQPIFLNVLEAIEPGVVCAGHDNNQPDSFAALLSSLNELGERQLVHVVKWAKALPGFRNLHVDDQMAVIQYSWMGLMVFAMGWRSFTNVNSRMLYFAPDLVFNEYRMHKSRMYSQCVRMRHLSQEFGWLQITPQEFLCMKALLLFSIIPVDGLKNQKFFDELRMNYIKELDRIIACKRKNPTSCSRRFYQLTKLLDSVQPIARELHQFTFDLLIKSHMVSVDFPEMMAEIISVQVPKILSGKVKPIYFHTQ

Cc1ccccc1C
inactive: Potency [1] | Potency [2] | Potency [3] | Potency [4] | Potency [5] | Potency [6] | Potency [7] | Potency [8]

NS(=O)(=O)c1ccccc1OC(F)(F)F
inactive: Potency [1] | Potency [2] | Potency [3] | Potency [4] | Potency [6] | Potency [7]

Nc1ccc(S(=O)(=O)NC(=O)c2ccccc2)cc1
inactive: Potency [1] | Potency [2] | Potency [3] | Potency [4] | Potency [5] | Potency [6] | Potency [7] | Potency [8] | outcome [9]

F[Si-2](F)(F)(F)(F)F
inactive: Potency [1] | Potency [2] | Potency [3] | Potency [4] | Potency [5] | Potency [6] | Potency [7] | Potency [8] | outcome [9]

Cc1ccc2c(c1)c1c3n2CCNC3CCC1 (centres undefined)
inactive: Potency [1] | Potency [2] | Potency [4] | Potency [5] | Potency [6] | Potency [7]

O=C(O)C(=O)Nc1cccc(-c2nn[nH]n2)c1
inactive: Potency [1] | Potency [2] | Potency [3] | Potency [6] | Potency [7] | outcome [9]

Cc1ccc(S(=O)(=O)NC(=O)NC2CCCCCCC2)cc1
inactive: Potency [1] | Potency [2] | Potency [3] | Potency [5] | Potency [6] | Potency [7] | outcome [9]

O=[Si]=O
inactive: Potency [1] | Potency [2] | Potency [3] | Potency [6] | Potency [7] | Potency [8]

O=C(O)/C=C/c1ccccc1
inactive: Potency [1] | Potency [2] | Potency [3] | Potency [6] | Potency [7] | Potency [8] | outcome [9]

CC(C)(CO)[C@@H](O)C(=O)NCCCO
inactive: Potency [1] | Potency [2] | Potency [3] | Potency [5] | Potency [6] | Potency [7] | Potency [8] | outcome [9]

CCOC(=O)CC(CC(=O)OCC)(OC(C)=O)C(=O)OCC
inactive: Potency [1] | Potency [2] | Potency [4] | Potency [5] | Potency [6] | Potency [7]

CCCCC[Si](OCC)(OCC)OCC
inactive: Potency [1] | Potency [2] | Potency [4] | Potency [5] | Potency [6] | Potency [7] | outcome [10]

CN=C(NC#N)NCCSCc1csc(N=C(N)N)n1
inactive: Potency [1] | Potency [2] | Potency [3] | Potency [5] | Potency [6] | Potency [7] | Potency [8] | outcome [9]

COc1ccc(OC)c(NC(=O)CC(C)=O)c1
inactive: Potency [1] | Potency [2] | Potency [4] | Potency [5] | Potency [6] | Potency [7]

CC(C)COC(=O)COc1ccc(Cl)cc1Cl
inactive: Potency [1] | Potency [2] | Potency [4] | Potency [5] | Potency [6] | Potency [7] | outcome [10]

CNC(=O)C(c1ccccc1)c1ccccc1
inactive: Potency [1] | Potency [2] | Potency [3] | Potency [6] | Potency [7] | Potency [8]

CC(=O)N(CC(O)CO)c1c(I)c(C(=O)NCC(O)CO)c(I)c(C(=O)NCC(O)CO)c1I (centres undefined)
inactive: Potency [1] | Potency [2] | Potency [3] | Potency [5] | Potency [6] | Potency [7] | Potency [8] | outcome [9]

CC(C)c1ccccc1O
inactive: Potency [1] | Potency [2] | Potency [4] | Potency [5] | Potency [6] | Potency [7]

CCC(C)(CCC(C)C)C(=O)[O-].CCC(C)(CCC(C)C)C(=O)[O-].[Zn+2] (centres undefined)
inactive: Potency [1] | Potency [2] | Potency [4] | Potency [5] | Potency [6] | Potency [7]

CCCCCCCCCCCCCCCC(=O)NCCO
inactive: Potency [1] | Potency [2] | Potency [3] | Potency [7] | outcome [9]
active: Potency [5] 6.01 µM

CCCCCCCCCCCCCC(=O)OC
inactive: Potency [1] | Potency [2] | Potency [4] | Potency [5] | Potency [6] | Potency [7] | outcome [10] | Potency [8]

CCOC(=O)C(C)(C)C
inactive: Potency [1] | Potency [2] | Potency [3] | Potency [5] | Potency [6] | Potency [7] | Potency [8]

FC(F)(F)/C(=N\OCC1OCCO1)c1ccc(Cl)cc1
inactive: Potency [1] | Potency [2] | Potency [3] | Potency [5] | Potency [6] | Potency [7] | Potency [8]

C=C(C)C(=O)OC1CC(C)CC(C)(C)C1 (centres undefined)
inactive: Potency [1] | Potency [2] | Potency [4] | Potency [5] | Potency [6] | Potency [7]

CCCCC(C)C(=O)O (centres undefined)
inactive: Potency [1] | Potency [2] | Potency [3] | Potency [6] | Potency [7]

Nc1ccc(/C=C/c2ccc(N)cc2S(=O)(=O)O)c(S(=O)(=O)O)c1
inactive: activity change, negative = cytotoxicity [1] 1.86% [at 0.29 µM] | activity change, negative = cytotoxicity [2] 0.0792% [at 0.29 µM] | activity change [3] 0.863% [at 0.29 µM, stronger effect = higher value] | cytotoxicity increase [5] -4.57% [at 0.29 µM] | activity change, negative = cytotoxicity [6] -1.15% [at 0.349 µM] | viability change, negative = cytotoxic [7] 2% [at 0.349 µM] | activity change, negative = inhibition [8] 6.51% [at 0.349 µM] | outcome [9]

CCC(CO)CO
inactive: Potency [1] | Potency [2] | Potency [3] | Potency [6] | Potency [7] | Potency [8]

O=S(=O)(O)c1cc(O)ccc1O
inactive: Potency [1] | Potency [2] | Potency [4] | Potency [5]

From PubChem BioAssay (Tox21)
